High-throughput results (PubChem BioAssay)
DT40 TDP1 no CPT: qHTS for Inhibitors of human tyrosyl-DNA phosphodiesterase 1 (TDP1): qHTS in cells in absence of CPT. Potency, µM (doses to about 46.2 µM), without a hit: at the top dose activity change, negative = growth inhibition, hits mostly inhibitors. AID 686978, 2013. 15% of 420,000 active. DT40 Tdp1-/- hTDP1 cells, no CPT, ATP luminescence, 48 h; further: nearly all actives have a fitted effect of over 55% in size
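No-CPT arm: Tdp1-/-;hTDP1 DT40 cells (400/well) plus compounds, incubated ≥48 hr at 37 °C. Readout CellTiter-Glo luminescence.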
Gal4-VP16 FLuc: inhibits Gal4-VP16 luciferase reporter, ROR gamma counter-screen; Drosophila S2 Gal4-VP16 UAS-luciferase, luminescence, 20 h; Potency, µM (doses to about 53.6 µM), inactives show at the top dose activity, negative = inhibition, actives largely listed as inhibitors; 3.5% of 310,000 active; AID 2546;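 further: Gal4-VP16 expression switched on by copper sulfate through the metallothionein promoter; nearly all actives have a fitted effect of over 50% in size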
TDP1 cell CPT: DT40-hTDP1 cell growth loss with CPT | chicken DT40 Tdp1-/-;hTDP1 cells + 20 nM CPT, ATP luminescence, 48 h | 12% of 420,000 active | Potency, µM (titrated, usually from 46.2 µM), without a hit: at the top dose activity change, negative = growth inhibition, most hits filed as inhibitors; further: nearly all actives have a fitted effect of over 55% in size
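Cell growth measured by CellTiter-Glo luminescence after a minimum 48 h, 37 C compound exposure with 20 nM CPT in Tdp1-knockout DT40 cells stably expressing hTDP1, seeded 400/well; qHTS titration format.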
ELG1 repair inh: ELG1-dependent DNA repair inhibition; 2.3% of 330,000 active; Potency, µM (doses to about 46.1 µM), for the others: at the top dose activity change, negative = inhibition, actives largely listed as inhibitors; HEK293T ELG1-luciferase reporter, luminescence, 16 h; DNA damage induced by 5-fluorouridine; further: nearly all actives have a fitted effect of over 55% in size
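Luminescence from the luciferase reporter, measured 30 min after ONE-Glo reagent at room temperature, was the read-out. Beforehand, 2,000 cells per well were exposed for 16 hr at 37 °C to 5-fluorouridine together with compound or vehicle.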
ALOX12 inh: inhibitors of human 12S-lipoxygenase ALOX12; P18054; Potency, µM (highest dose often 108 µM), inactives show at the highest dose activity change, negative = inhibition, usual class: inhibitors; purified 12hLO, xylenol orange hydroperoxide absorbance; 1.1% of 580,000 active
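Purified human 12hLO (150 nM final) in 25 mM Hepes, 0.01% Triton X-100, pH 7.0 was preincubated 15 min at room temperature with compound. Then 40 uM arachidonic acid was added, 30 min. Hydroperoxide was read by Fe-XO absorbance ratio 573/405 nm.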
RORg inh: inhibitors of mouse ROR gamma transcriptional activity; Drosophila S2 Gal4-RORgamma UAS-luciferase reporter, 20 h; Potency, µM (top dose mostly 53.6 µM), inactives show at the top dose activity change, negative = inhibition, hits mostly inhibitors; 5.4% of 310,000 active; AID 2551; further: nearly all actives have a fitted effect of over 60% in size
Target sequence (P51450 whole entry, looked up, the tested form may be a part): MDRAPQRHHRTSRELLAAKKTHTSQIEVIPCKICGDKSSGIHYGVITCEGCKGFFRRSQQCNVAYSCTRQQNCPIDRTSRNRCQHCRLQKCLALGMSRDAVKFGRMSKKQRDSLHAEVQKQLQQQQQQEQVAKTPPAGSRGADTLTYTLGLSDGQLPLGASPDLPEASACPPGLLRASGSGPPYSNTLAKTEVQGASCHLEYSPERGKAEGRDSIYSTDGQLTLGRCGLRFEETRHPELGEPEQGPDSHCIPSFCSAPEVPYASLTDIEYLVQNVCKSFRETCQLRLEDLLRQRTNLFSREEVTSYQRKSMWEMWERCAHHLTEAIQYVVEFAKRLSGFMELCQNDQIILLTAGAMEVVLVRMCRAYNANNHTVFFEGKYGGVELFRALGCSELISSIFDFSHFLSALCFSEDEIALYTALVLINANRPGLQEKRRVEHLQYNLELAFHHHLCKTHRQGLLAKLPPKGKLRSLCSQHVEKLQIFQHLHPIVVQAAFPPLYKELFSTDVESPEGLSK
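ROR gamma transcriptional activity was tracked as Gal4-UAS luciferase output in stably transfected Drosophila Schneider cells, with compound added 1 hr before 700 uM copper sulfate induction and a 20 hr ambient-temperature incubation.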
Numbers without * were called inactive; u = inconclusive; x = not tested or not shown; [ ] = dose if it differs, or a comment. A selection: hits, their analogues and other compounds. The true share with any hit is near 15%. The call rests on the fitted dose curve; in most records, active means well fitted curve in the direction sought with a large enough effect; inconclusive means small, poorly fitted or top-dose-only effect, or another doubt; inactive means no such curve, though single readings can be large; an effect the other way counts as inactive or inconclusive. On the % scale 0 is the no-effect control and ±100 the full control effect; potency means the concentration at half of the fitted maximal effect.

SMILES | DT40 TDP1 no CPT | Gal4-VP16 FLuc | TDP1 cell CPT | ELG1 repair inh | ALOX12 inh | RORg inh
COc1ccc(-n2c(SCCC#N)nnc2-c2cc(Cl)ccc2OC)cc1Cl | 16.4µM* | -9.3% | u | 4.6% | -21.4% | -7.2%
CS(=O)(=O)c1ccccc1-c1nc(-c2ccc(C(F)(F)F)cc2)no1 | 16.4µM* | u | u | u | -4.7% | u
CCN1c2cc(C(=O)Nc3cccc(OC)c3)ccc2C(=O)N2CCCCC21 (stereo not drawn) | x | x | x | x | -11.4% | x
COc1ccc(-c2nnc(NC(=O)c3ccc(S(=O)(=O)N4COCC4(C)C)cc3)o2)cc1 | 3.66µM* | 0.398µM* | 3.66µM* | -25.0% | 0.0% | 0.224µM*
CCCCCn1cnc2c(sc3nc4c(cc32)CSC(C)(C)C4)c1=O | 10.3µM* | -13.8% | u | u | -20.0% | u
COc1cc(/C=N/NC(=O)NC23CC4CC(CC(C4)C2)C3)ccc1O | u | -2.5% | -23.9% | 16.0% | u | 25.6%
Cc1ccccc1NC(=O)c1ccc2c(c1)CCCN2S(C)(=O)=O | x | x | x | x | 5.4% | x
CCCCCCn1c(CN2CCC(C)CC2)nc2c1c(=O)n(C)c(=O)n2C | 16.4µM* | -7.2% | u | 13.6% | 3.8% | 7.8%
COC(=O)[C@@]12C[C@@H](CC(=O)N3CCCC3)C(=O)N(Cc3cccc4ccccc34)C1=CCC(C)(C)C2 | u | x | u | x | 8.0% | x
COCCN1C(=O)[C@H]2CN(Cc3cc(F)c(F)cc3F)C[C@H]2C1=O | x | x | x | x | 43.5% | x
Cc1c(CC(=O)NCc2ccco2)c(=O)oc2cc(O)ccc12 | x | x | x | x | -5.8% | x
O=C(NCc1ccc2c(c1)CCN2C(=O)c1ccc(F)cc1)c1ccco1 | u | x | 20.6µM* | x | u | x
CCC1CCCCN1S(=O)(=O)c1ccc(S(=O)(=O)N(Cc2ccccn2)CC2CCCO2)cc1 (stereo not drawn) | 23.1µM* | -6.5% | 23.1µM* | 18.4µM* | -10.6% | 3.0%[10 µM]
S=C(NCCc1ccc(Cl)cc1)NC1CCCCC1 | u | 5.01µM* | u | u | 39.8µM* | 3.55µM*
c1ccc(C2[C@H]3CN(Cc4cccnc4)[C@H](c4ccccc4)C34CC2(c2cccnc2)C4)cc1 (stereo partly drawn) | u | 4.1% | u | -12.8% | 17.1% | u
COc1ccc(OC)c(CNC(=O)c2c(C)oc3ncn(CC(C)C)c(=O)c23)c1 | 16.4µM* | x | u | x | u | x
CC(=O)Nc1ccc(S(=O)(=O)N2CCN(C(=O)Cc3ccccc3)CC2)cc1 | u | -5.4% | 11.6µM* | u | 0.0% | -15.8%
O=[N+]([O-])c1cc(S(=O)(=O)Nc2ccccc2)ccc1N/N=C/c1cn(-c2ccccc2)nc1-c1cccs1 | x | x | x | x | 2.1% | x
O=C(COc1cccnc1[N+](=O)[O-])Nc1c(Cl)cccc1Cl | -8.0% | x | -7.2% | 8.8% | -10.3% | x
Cc1cccc(-c2oc3ccc(-c4ccc5c(c4)OCO5)cc3c2-c2ccc(OC3CCCCO3)cc2)c1 (stereo not drawn) | -10.7% | x | -19.1% | x | -6.3% | x
O=[N+]([O-])c1ccc(N/N=C/c2ccc[nH]2)cc1 | 23.1µM* | -9.2% | u | 28.3% | 35.5µM* | 7.5%
CN(C)S(=O)(=O)c1ccc2oc(SCCOc3ccccc3F)nc2c1 | x | x | x | x | 14.7% | x
COc1ccc(-c2cn[nH]c2-c2ccc(OC)cc2O)cc1 | u | 20µM* | u | 10.3µM* | 0.0% | u
CNc1ccc(Br)cc(C(=O)/C=C/c2ccc(OC)cc2)c1=O | 18.4µM* | -25.8% | 6.51µM* | u | 31.6µM* | -21.7%
CCN(CC)C(=O)C1=C(C)N(Cc2ccc(F)cc2)C(=O)C(CC(=O)NCc2cccs2)C1 (stereo not drawn) | -8.5% | x | -5.8% | x | u | x
SMILES | DT40 TDP1 no CPT | Gal4-VP16 FLuc | TDP1 cell CPT | ELG1 repair inh | ALOX12 inh | RORg inh
COc1ccc(NC(=O)COC(=O)c2c3c(nc4ccccc24)CCCC3)cc1Cl | 7.31µM* | -13.5% | 20.6µM* | 18.4µM* | 18.0% | 20.6%
Cc1cccc(NC(=O)c2cc(-c3ccc(C)o3)nc3ccccc23)c1 | x | x | x | x | 10µM* | x
COc1cc(/C=C(\C#N)C(=O)Nc2ccc(OC(F)(F)F)cc2)cc(OC)c1OC | x | x | x | x | -1.6% | x
O=C(NNS(=O)(=O)c1ccc(Cl)cc1)c1cnn(-c2ccccc2)c1-n1cccc1 | 2.06µM* | 0.3% | 1.46µM* | 1.0% | -0.9% | -11.2%
O=[n+]1cc(-c2ccc(Cl)cc2)n([O-])c2c1CCCCC2 | u | 0.1% | -9.8% | 22.0% | 6.4% | 28.7%
CC1CCN(Cc2ccc(-c3nnn(CC(=O)Nc4ccccc4Cl)n3)cc2)CC1 | 20.6µM* | 9.6% | 16.4µM* | u | -4.2% | 28.6%
O=C(C1CCN(S(=O)(=O)c2c(Cl)cccc2Cl)CC1)N1CCCC1 | -23.8% | x | -14.8% | 21.2% | 7.7% | x
O=C(NNc1ncnc2c1cnn2-c1ccccc1)C1CCCCC1 | x | x | x | x | -0.1% | x
Cc1nc2c(c(-c3ccc(Cl)cc3)n1)CCN(C(=O)c1ccccc1F)CC2 | x | x | x | x | 7.0% | x
COc1ccc(OCC(=O)Nc2cc(NC(=O)c3ccco3)ccc2OC)cc1 | u | x | -15.4% | u | 24.5% | x
COC(=O)CC1(C(=O)OC)Oc2ccc(Br)cc2C(=O)N1c1cc(Cl)cc(Cl)c1 (stereo not drawn) | u | 4.1% | u | u | 0.0% | 22.0%
O=C(Nc1cc(C(F)(F)F)ccc1Cl)C(Sc1cccc[n+]1[O-])c1ccccc1 (stereo not drawn) | 4.61µM* | -8.4% | 4.61µM* | 7.0% | -11.1% | u
COc1ccccc1NC(=O)c1cnc(SCC(=O)NCCc2ccccc2)n(C)c1=O | 10.3µM* | x | 16.4µM* | u | u | x
COc1ccc(CN(Cc2ccco2)C(=O)COc2ccc(Cl)cc2C)cc1 | 20.6µM* | x | u | x | -18.3% | x
O=C(Nc1cccc(C(=O)OCc2cc(=O)n3nc(C4CC4)sc3n2)c1)c1ccc(F)cc1 | 0.1% | x | 16.7% | x | 3.2% | x
O=C(NCCC12CC3CC(CC(C3)C1)C2)C12CC3CC(CC(C3)C1)C2 | x | x | x | x | 7.8% | x
CCCCc1nn2cc(-c3ccc(F)cc3)nc2s1 | x | x | x | x | 26.6% | x
CCn1c(=O)c([N+](=O)[O-])c(NCCN(C)C)c2ccccc21 | 11.8% | 27.2% | 39.3% | u | -2.0% | -11.8%
COc1ccc(NC(=O)c2cc(-c3ccc(F)cc3C)n[nH]2)cc1OC | u | x | -19.4% | x | -20.8% | x
Cc1ccc(-c2nc3cc(C)c(Br)c(C)n3c2Cc2ccccc2)cc1 | 7.31µM* | x | 2.31µM* | x | -18.5% | x
COc1ccc2c3c(cccc13)C(=O)N(O)C2=O | 2.06µM* | u | 2.31µM* | -16.2% | -6.8% | -4.2%
CC1CCC2(CC1)NC(=S)N(c1ccccc1)N2 (stereo not drawn) | 8.2% | -21.0% | -7.5% | 11.3% | u | -25.3%
CCc1ccc(S(=O)(=O)N2CCC(n3cnnc3CC)CC2)cc1 | x | x | x | x | 0.8% | x
